Several values for one entry are separate records, joined by “and”; a condition that tells them apart may be missing. Identical values can stand only once. Out of some 5,500 compounds screened, about 2,000 (36%) were called active. Another 18% or so got no clear call; they are omitted. No stated cut-off is given here; in the data, active means normalized growth mostly below about 0.91 (no sharp cut-off); inconclusive means no clear call, values can overlap the other calls; inactive means mostly above about 0.92. The list shows a part of the results.
Experiment: chemical genetic growth profiling, strain panel (AID 1159580);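 further: tested at 20 µM; growth read once vehicle control cultures reached saturation at 30 °C; 1 = growth at the plate median or of vehicle wells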
Conditions: S. cerevisiae deletion strains, growth OD

Measured: normalized growth

CCCCc1nc(Cl)c(CO)n1Cc1ccc(-c2ccccc2-c2nn[nH]n2)cc1
inactive: locus YAL013W, strain DEP1, stronger effect = lower value 1.01 | locus YAL021C, strain ccr4, stronger effect = lower value 0.992 | locus YAL026C, strain drs2, stronger effect = lower value 0.99 | locus YAL030W, strain snc1, stronger effect = lower value 0.974 | locus YBL061C, strain skt5, stronger effect = lower value 0.99 | locus YBR009C, strain hhf1, stronger effect = lower value 0.993 | locus YBR021W, strain FUR4, stronger effect = lower value 1.01 | locus YBR023C, strain chs3, stronger effect = lower value 0.981 | locus YBR171W, strain sec66, stronger effect = lower value 0.994 | locus YBR229C, strain ROT2, stronger effect = lower value 1.01 | locus YBR231C, strain swc5, stronger effect = lower value 0.968 | locus YBR279W, strain paf1, stronger effect = lower value 0.986 | locus YCL011C, strain gbp2, stronger effect = lower value 0.984 | locus YCL016C, strain dcc1, stronger effect = lower value 0.983 | locus YCL029C, strain bik1, stronger effect = lower value 1.01 | locus YCL061C, strain MRC1, stronger effect = lower value 0.989 | locus YCL069W, strain vba3, stronger effect = lower value 0.985 | locus YCR088W, strain abp1, stronger effect = lower value 0.976 | locus YDL005C, strain med2, stronger effect = lower value 0.977 | locus YDL035C, strain GPR1, stronger effect = lower value 1.02 | locus YDL040C, strain nat1, stronger effect = lower value 0.971 | locus YDL074C, strain BRE1, stronger effect = lower value 1.03 | locus YDL101C, strain DUN1, stronger effect = lower value 1.01 | locus YDL134C, strain PPH21, stronger effect = lower value 1.01 | locus YDL185W, strain tfp1, stronger effect = lower value 1 | locus YDL192W, strain arf1, stronger effect = lower value 1 | locus YDR001C, strain nth1, stronger effect = lower value 0.992 | locus YDR069C, strain doa4, stronger effect = lower value 0.975 | locus YDR101C, strain arx1, stronger effect = lower value 0.996 | locus YDR137W, strain rgp1, stronger effect = lower value 0.986 | locus YDR150W, strain NUM1, stronger effect = lower value 1.01 | locus YDR159W, strain sac3, stronger effect = lower value 0.943 | locus YDR162C, strain NBP2, stronger effect = lower value 1.01 | locus YDR195W, strain ref2 0.93 | locus YDR297W, strain sur2, stronger effect = lower value 0.993 | locus YDR318W, strain mcm21, stronger effect = lower value 1.01 | locus YDR334W, strain swr1, stronger effect = lower value 0.966 | locus YDR335W, strain msn5, stronger effect = lower value 0.992 | locus YDR388W, stronger effect = lower value 1 | locus YDR392W, strain spt3, stronger effect = lower value 1 | locus YDR502C, strain sam2, stronger effect = lower value 0.997 | locus YEL003W, strain gim4, stronger effect = lower value 1.01 | locus YEL037C, strain rad23, stronger effect = lower value 0.985 | locus YEL061C, strain CIN8 (second series), stronger effect = lower value 0.982 | locus YEL061C, strain CIN8, stronger effect = lower value 1.01 | locus YER015W, strain faa2, stronger effect = lower value 0.996 | locus YER016W, strain bim1, stronger effect = lower value 0.976 | locus YER110C, stronger effect = lower value 1 | locus YER111C, strain swi4, stronger effect = lower value 0.967 | locus YER155C, strain BEM2 (second series), stronger effect = lower value 0.968 | locus YER155C, strain BEM2, stronger effect = lower value 0.973 | locus YER167W, strain BCK2, stronger effect = lower value 1.01 | locus YFR010W, strain ubp6, stronger effect = lower value 0.985 | locus YGL078C, strain dbp3, stronger effect = lower value 0.995 | locus YGL086W, strain mad1, stronger effect = lower value 0.993 | locus YGL167C, strain pmr1, stronger effect = lower value 0.978 | locus YGL173C, strain kem1, stronger effect = lower value 0.986 | locus YGL227W, strain vid30, stronger effect = lower value 0.982 | locus YGL240W, strain doc1, stronger effect = lower value 0.981 | locus YGL248W, strain PDE1, stronger effect = lower value 1.01 | locus YGL253W, strain hxk2, stronger effect = lower value 0.985 | locus YGR078C, strain PAC10, stronger effect = lower value 1.02 | locus YGR135W, strain pre9, stronger effect = lower value 0.998 | locus YGR229C, strain SMI1, stronger effect = lower value 1.01 | locus YGR252W, strain gcn5, stronger effect = lower value 1 | locus YHR013C, strain ard1, stronger effect = lower value 1.01 | locus YHR027C, strain rpn1, stronger effect = lower value 1 | locus YHR030C, strain SLT2, stronger effect = lower value 1.01 and 0.941 | locus YHR079C, strain IRE1 (second series), stronger effect = lower value 0.995 | locus YHR079C, strain IRE1, stronger effect = lower value 0.969 | locus YHR094C, strain hxt1, stronger effect = lower value 0.992 | locus YHR129C, strain ARP1, stronger effect = lower value 1.01 | locus YHR142W, strain chs7, stronger effect = lower value 0.986 | locus YHR200W, strain rpn10, stronger effect = lower value 0.999 | locus YIL066C, strain RNR3, stronger effect = lower value 1.01 | locus YIL073C, strain SPO22, stronger effect = lower value 1.08 | locus YIL125W, strain kgd1, stronger effect = lower value 0.994 | locus YIR030C, strain dcg1, stronger effect = lower value 0.995 | locus YJL092W, strain hpr5, stronger effect = lower value 1 | locus YJL095W, strain BCK1 (second series), stronger effect = lower value 0.985 | locus YJL095W, strain BCK1, stronger effect = lower value 1.02 and 0.998 | locus YJL115W, strain asf1, stronger effect = lower value 0.994 | locus YJL129C, strain trk1, stronger effect = lower value 0.963 | locus YJL134W, strain LCB3, stronger effect = lower value 1 | locus YJL154C, strain vps35, stronger effect = lower value 0.969 | locus YJL164C, strain tpk1, stronger effect = lower value 1 | locus YJL166W, strain qcr8, stronger effect = lower value 0.98 | locus YJL168C, strain set2, stronger effect = lower value 0.996 | locus YJL187C, strain SWE1 (second series), stronger effect = lower value 1.01 | locus YJL187C, strain SWE1, stronger effect = lower value 0.981 | locus YJR043C, strain POL32, stronger effect = lower value 1.02 | locus YJR066W, strain TOR1, stronger effect = lower value 0.987
